Measured values from article PMC5540273 (PLoS ONE, 2017).
“And” between values parts separate entries of the source, which are not always exact repeats. Identical values can stand only once. Like-named read-outs stand apart in the source and are kept apart here.

Key:
Conditions in all cases: n = 1
MAP4K4 = system: MAP4K4
MAP4K5 = system: MAP4K5
MAPKAPK2 = system: MAPKAPK2
MAPKAPK5 = system: MAPKAPK5
MARK1 = system: MARK1
MARK2 = system: MARK2
MARK3 = system: MARK3
MARK4 = system: MARK4
MAST1 = system: MAST1
MEK1 = system: T1, MEK1
T1 construct: gene MAP2K1

MEK2 = system: T2, MEK2
T2 construct: gene MAP2K2

MEK3 = system: T3, MEK3
T3 construct: gene MAP2K3

MEK4 = system: T4, MEK4
T4 construct: gene MAP2K4

MEK5 = system: T5, MEK5
T5 construct: gene MAP2K5

MEK6 = system: T6, MEK6
T6 construct: gene MAP2K6

MELK = system: MELK
MERTK = system: MERTK
MET = system: MET
MINK = system: T7, MINK
T7 construct: gene MINK1

MKK7 = system: MKK7
[1] = concentration: 1 μM, replicates: in singlicate
[2] = concentration: 1 μM,replicates: in singlicate, 1 µM
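Further: KINOMEscan kinase panel screen.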

CSc1nn2c(=O)cc(N3CCOCC3)nc2n1Cc1cccc(C(F)(F)F)c1C [GSK2363608]
%Inh (MAP4K4; [1]): 0% | %Inh (MAP4K5; [1]): 0% | %Inh (MAPKAPK2; [2]): 2% and 27% | %Inh (MAPKAPK5; [1]): 0% | %Inh (MARK1; [2]): 9% and 0% | %Inh (MARK2; [1]): 0% | %Inh (MARK3; [1]): 0% | %Inh (MARK4; [2]): 15% and 0% | %Inh (MAST1; [1]): 0% | %Inh (MEK1; [1]): 0% | %Inh (MEK2; [1]): 0% | %Inh (MEK3; [1]): 0% | %Inh (MEK4; [2]): 17% and 30% | %Inh (MEK5; [2]): 12% and 0% | %Inh (MEK6; [1]): 0% | %Inh (MELK; [2]): 6% and 0% | %Inh (MERTK; [2]): 0% and 18% | %Inh (MET; [1]): 0% | %Inh (MINK; [1]): 0% | %Inh (MKK7; [1]): 0%

Cc1ccccc1-n1cnc2c(N)ncnc21 [SKF-97510]
%Inh (MAP4K4; [1]): 0% | %Inh (MAP4K5; [1]): 0% | %Inh (MAPKAPK2; [1]): 0% | %Inh (MAPKAPK5; [1]): 0% | %Inh (MARK1; [1]): 0% | %Inh (MARK2; [1]): 0% | %Inh (MARK3; [1]): 0% | %Inh (MARK4; [1]): 0% | %Inh (MAST1; [1]): 12% | %Inh (MEK1; [1]): 0% | %Inh (MEK2; [1]): 0% | %Inh (MEK3; [1]): 0% | %Inh (MEK4; [1]): 0% | %Inh (MEK5; [1]): 0% | %Inh (MEK6; [1]): 20% | %Inh (MELK; [1]): 0% | %Inh (MERTK; [1]): 7% | %Inh (MET; [1]): 0% | %Inh (MINK; [1]): 0% | %Inh (MKK7; [1]): 0%

Fc1cccc(COc2nnc(-c3ccc4c(c3)CCO4)o2)c1
%Inh (MAP4K4; [1]): 0% | %Inh (MAP4K5; [1]): 0% | %Inh (MAPKAPK2; [1]): 0% | %Inh (MAPKAPK5; [1]): 11% | %Inh (MARK1; [1]): 14% | %Inh (MARK2; [1]): 24% | %Inh (MARK3; [1]): 0% | %Inh (MARK4; [1]): 24% | %Inh (MAST1; [1]): 21% | %Inh (MEK1; [1]): 5% | %Inh (MEK2; [1]): 4% | %Inh (MEK3; [1]): 0% | %Inh (MEK4; [1]): 0% | %Inh (MEK5; [1]): 9% | %Inh (MEK6; [1]): 0% | %Inh (MELK; [1]): 19% | %Inh (MERTK; [1]): 0% | %Inh (MET; [1]): 0% | %Inh (MINK; [1]): 1% | %Inh (MKK7; [1]): 13%

Cc1cc(-c2ccc3c(c2)CC[C@@H](N[C@@H](C)c2ccccc2)C3)cnc1N.Cl [GW412617]
%Inh (MAP4K4; [1]): 17% | %Inh (MAP4K5; [1]): 41% | %Inh (MAPKAPK2; [1]): 13% | %Inh (MAPKAPK5; [1]): 0% | %Inh (MARK1; [1]): 4% | %Inh (MARK2; [1]): 10% | %Inh (MARK3; [1]): 32% | %Inh (MARK4; [1]): 14% | %Inh (MAST1; [1]): 0% | %Inh (MEK1; [1]): 0% | %Inh (MEK2; [1]): 12% | %Inh (MEK3; [1]): 0% | %Inh (MEK4; [1]): 34% | %Inh (MEK5; [1]): 55% | %Inh (MEK6; [1]): 0% | %Inh (MELK; [1]): 36% | %Inh (MERTK; [1]): 26% | %Inh (MET; [1]): 0% | %Inh (MINK; [1]): 40% | %Inh (MKK7; [1]): 1%

COc1ccc2nc(-c3cccc(C)n3)nc(Nc3ccncc3)c2c1 [GSK204919]
%Inh (MAP4K4; [1]): 0% | %Inh (MAP4K5; [1]): 0% | %Inh (MAPKAPK2; [1]): 17% | %Inh (MAPKAPK5; [1]): 0% | %Inh (MARK1; [1]): 0% | %Inh (MARK2; [1]): 0% | %Inh (MARK3; [1]): 0% | %Inh (MARK4; [1]): 0% | %Inh (MAST1; [1]): 0% | %Inh (MEK1; [1]): 0% | %Inh (MEK2; [1]): 0% | %Inh (MEK3; [1]): 0% | %Inh (MEK4; [1]): 17% | %Inh (MEK5; [1]): 1% | %Inh (MEK6; [1]): 0% | %Inh (MELK; [1]): 0% | %Inh (MERTK; [1]): 15% | %Inh (MET; [1]): 15% | %Inh (MINK; [1]): 30% | %Inh (MKK7; [1]): 0%

O=C(Nc1n[nH]c2nc(-c3nccs3)c(Br)cc12)C1CC1 [SB-742251]
%Inh (MAP4K4; [1]): 4% | %Inh (MAP4K5; [1]): 1% | %Inh (MAPKAPK2; [1]): 0% | %Inh (MAPKAPK5; [1]): 0% | %Inh (MARK1; [1]): 0% | %Inh (MARK2; [1]): 0% | %Inh (MARK3; [1]): 0% | %Inh (MARK4; [1]): 0% | %Inh (MAST1; [1]): 20% | %Inh (MEK1; [1]): 0% | %Inh (MEK2; [1]): 0% | %Inh (MEK3; [1]): 0% | %Inh (MEK4; [1]): 13% | %Inh (MEK5; [1]): 74% | %Inh (MEK6; [1]): 0% | %Inh (MELK; [1]): 0% | %Inh (MERTK; [1]): 12% | %Inh (MET; [1]): 0% | %Inh (MINK; [1]): 20% | %Inh (MKK7; [1]): 0%

Cc1c(Cn2ccn3c(=O)cc(N4CCOCC4)nc23)cccc1C(F)(F)F [GSK2289044]
%Inh (MAP4K4; [1]): 0% | %Inh (MAP4K5; [1]): 0% | %Inh (MAPKAPK2; [1]): 4% | %Inh (MAPKAPK5; [1]): 0% | %Inh (MARK1; [1]): 0% | %Inh (MARK2; [1]): 5% | %Inh (MARK3; [1]): 2% | %Inh (MARK4; [1]): 0% | %Inh (MAST1; [1]): 0% | %Inh (MEK1; [1]): 0% | %Inh (MEK2; [1]): 0% | %Inh (MEK3; [1]): 17% | %Inh (MEK4; [1]): 9% | %Inh (MEK5; [1]): 0% | %Inh (MEK6; [1]): 0% | %Inh (MELK; [1]): 21% | %Inh (MERTK; [1]): 15% | %Inh (MET; [1]): 0% | %Inh (MINK; [1]): 1% | %Inh (MKK7; [1]): 16%

Cn1ccc2ncnc(Oc3ccc(NC(=O)Nc4ccccc4)cc3)c21
%Inh (MAP4K4; [1]): 0% | %Inh (MAP4K5; [1]): 0% | %Inh (MAPKAPK2; [1]): 0% | %Inh (MAPKAPK5; [1]): 0% | %Inh (MARK1; [1]): 11% | %Inh (MARK2; [1]): 0% | %Inh (MARK3; [1]): 50% | %Inh (MARK4; [1]): 10% | %Inh (MAST1; [1]): 18% | %Inh (MEK1; [1]): 0% | %Inh (MEK2; [1]): 20% | %Inh (MEK3; [1]): 20% | %Inh (MEK4; [1]): 0% | %Inh (MEK5; [1]): 39% | %Inh (MEK6; [1]): 0% | %Inh (MELK; [1]): 16% | %Inh (MERTK; [1]): 0% | %Inh (MET; [1]): 28% | %Inh (MINK; [1]): 16% | %Inh (MKK7; [1]): 20%

CCn1c(-c2ccccn2)nc2cnccc21 [SB-736398]
%Inh (MAP4K4; [1]): 0% | %Inh (MAP4K5; [1]): 1% | %Inh (MAPKAPK2; [1]): 21% | %Inh (MAPKAPK5; [1]): 0% | %Inh (MARK1; [1]): 0% | %Inh (MARK2; [1]): 0% | %Inh (MARK3; [1]): 3% | %Inh (MARK4; [1]): 8% | %Inh (MAST1; [1]): 47% | %Inh (MEK1; [1]): 0% | %Inh (MEK2; [1]): 0% | %Inh (MEK3; [1]): 0% | %Inh (MEK4; [1]): 19% | %Inh (MEK5; [1]): 12% | %Inh (MEK6; [1]): 100% | %Inh (MELK; [1]): 22% | %Inh (MERTK; [1]): 0% | %Inh (MET; [1]): 15% | %Inh (MINK; [1]): 0% | %Inh (MKK7; [1]): 0%

Cc1ccc(NC(=O)Nc2cccc(C(F)(F)F)c2)cc1 [GSK955403]
%Inh (MAP4K4; 1 µM): 0% | %Inh (MAP4K5; 1 µM): 0% | %Inh (MAPKAPK2; 1 µM): 0% | %Inh (MAPKAPK5; 1 µM): 0% | %Inh (MARK1; 1 µM): 0% | %Inh (MARK2; 1 µM): 0% | %Inh (MARK3; 1 µM): 0% | %Inh (MARK4; 1 µM): 4% | %Inh (MAST1; 1 µM): 21% | %Inh (MEK1; 1 µM): 5% | %Inh (MEK2; 1 µM): 3% | %Inh (MEK3; 1 µM): 15% | %Inh (MEK4; 1 µM): 0% | %Inh (MEK5; 1 µM): 0% | %Inh (MEK6; 1 µM): 26% | %Inh (MELK; 1 µM): 15% | %Inh (MERTK; 1 µM): 29% | %Inh (MET; 1 µM): 0% | %Inh (MINK; 1 µM): 0% | %Inh (MKK7; 1 µM): 0%
